Compound activity (PubChem BioAssay)
Tg IFNy HTS: blocks Toxoplasma gondii growth in the presence of IFN-gamma; Toxoplasma gondii growth in IFN-gamma-treated host cells; hits give low values; activity change, negative = inhibition, % (no concentration beside the values); 3.8% of 69,000 active; in the data active means activity change below about -70%, passing the limit was not always enough;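 further: host cells are HeLa cells infected with Toxoplasma gondii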
Active calls of the source: *; i = inactive; ! = a repeat was not active. The sample as a whole holds a higher share of hits than the screen did.

SMILES	Tg IFNy HTS
CC1CCC(NC(=O)N(CCCl)[NH2+][O-])CC1 (centres undefined)	73.0
CC1(C)CC(N(Cc2ccccn2)CC2CCOC2)CC(C)(C)N1 (centres undefined)	-19.6
C[C@H]1CN([C@@H](C)CO)S(=O)(=O)c2ccc(C#CC(C)(C)O)cc2O[C@@H]1CN(C)Cc1ccc(F)cc1	-1.9
CCCn1c(=O)cc(N2CCN(C(=O)CC)CC2)c2cc(C)ccc21	-76.2*
Cc1ccccc1N(CC(=O)NCCc1ccccc1)C(=O)c1ccc(N2CCCC2)nc1	-16.5
O=S(=O)(c1ccccc1)N1CCC2(CC1)Nc1ccccc1-n1cccc12	10.8
O=C(c1cscn1)N1CCC2(C1)CN(C(=O)C1CCOCC1)C2	29.4
COc1c(C)cc(C(=O)C2CCCN(C(=O)c3[nH]ncc3Cl)C2)cc1C (centres undefined)	-18.1
C[C@@H]1CCCCO[C@H](CN(C)C(=O)c2ccncc2)[C@@H](C)CN([C@H](C)CO)C(=O)c2cc(NS(=O)(=O)c3cccs3)ccc2O1	76.1
O=c1c(-c2ccc(O)cc2)coc2cc(O)cc(O)c12	80.2
Cc1cccc2c(SCC(=O)NC(C)(C)C)nc(-c3ccc(F)cc3)nc12	3.8
O=C(c1ccc(Cl)cc1)n1ccc(-c2ccc(C#Cc3ccccc3)cc2)n1	99.3
Cc1ccc(S(=O)(=O)N2CCN(S(=O)(=O)c3cc4c5c(c3)CCC(=O)N5CCC4)CC2)cc1	0.3
Cc1cccc(N2CCN(CC(=O)N(C)Cc3c(C)noc3C)CC2)c1	1.3
Cc1ccccc1-c1nc(CN2CCN(C(=O)Nc3cccc(Cl)c3)CC2)c(C)o1	0.7
Cc1ccc(-n2c(SCc3nc(-c4ccccc4Cl)oc3C)nc3c(=O)[nH]cnc32)cc1	-35.5
CN1C(=O)c2cc(NC(=O)Cc3cccs3)ccc2OC[C@H]2O[C@@H](CC(=O)NCCc3ccncc3)CC[C@@H]21	5.0
CCOc1ccc(NC(=O)Cn2ncc3c(N4CCC(C)CC4)ncnc32)cc1	-30.8
O=C(Nc1ccc(-c2nc(-c3ccccc3)co2)cc1)Nc1ccccc1Cl	38.0
Nc1nc(=O)n([C@H]2C[C@@H](O)[C@@H](CO)O2)cc1Cl	4.0
Cc1nsc(NC(=O)NC2CCN(Cc3ccccc3Cl)CC2)n1	-5.7
C[C@@H]1CCCCO[C@@H](CN(C)C(=O)c2ccncc2)[C@@H](C)CN([C@H](C)CO)C(=O)c2cc(NS(=O)(=O)c3cccs3)ccc2O1	11.8
O=C(NCC1Cc2cc(-c3cnc4ccccc4c3)cc(F)c2O1)C1=CCCC1 (centres undefined)	-45.3
c1ccc(-c2[nH]ncc2-c2ccnc3ccccc23)nc1	-80.3*!
CCS(=O)(=O)N1C[C@H](C(=O)N2CCCO2)C[C@@H]2OCC[C@@H]21	3.3
SMILES	Tg IFNy HTS
COCCN1C[C@H]2CN(Cc3cnn(C)c3)C[C@H]2C1=O	2.5
Cc1ccc(CNCC2OCCc3cn(C)nc32)o1 (centres undefined)	-20.1
CC(C)Oc1ccc(CNC(=O)c2nc(N3CCOCC3)c3ccccc3n2)cc1	-79.2*
CCOC(=O)c1sc(NC(=O)CSc2n[nH]c(-c3ccccn3)n2)c(C#N)c1C	-107.6*
COc1cccc(-c2nc3c(s2)CN(S(=O)(=O)c2ccc(C)c(C)c2)CC3)c1	-104.0*
CC(Oc1ccc(-n2cnnn2)cc1)C(=O)N1CCCCC1CN1CCCCCC1 (centres undefined)	-5.2
c1coc(-c2noc(CN3CCCCC3CCN3CCOCC3)n2)c1 (centres undefined)	11.3
O=C(/C=C\n1cnc(-c2cc(C(F)(F)F)cc(C(F)(F)F)c2)n1)NNc1cnccn1	-68.9
COc1ccc(-c2nc(N3CCOCC3)c3ccccc3n2)cc1	-42.0
Cc1onc(-c2ccccc2)c1CNC(=O)Nc1csc2ccccc12	-98.2*
COC(=O)NC(C)CNc1nccc(-c2cn(C(C)C)nc2-c2cc(Cl)cc(NS(C)(=O)=O)c2F)n1 (centres undefined)	-70.5*
COCc1ccc(C(=O)N2CCC3(CC2)CN(C(C)=O)c2ccccc2N3)o1	-3.3
Cn1c2c(c(=O)n1C)CN(S(=O)(=O)c1ccccc1)CCC2	-75.3*
CN(C)c1nc(N2CCCC2)nc2c1CCN(C(=O)c1ccc[nH]1)CC2	-3.4
CC1=C(C(=O)Nc2c(F)c(F)c(F)c(F)c2F)C2(CCN(Cc3ccccc3)CC2)OC1=O	49.4
CCC(C)NC(=O)c1nc(-c2ccc(C)cc2)n2c1CCCCC2 (centres undefined)	-92.1*
O=C(c1ccc(F)cc1)N1c2ccccc2Sc2ccc(C(F)(F)F)cc21	-76.4*
COCCC(=O)N1CCc2nc(N3CCOCC3)nc(NC(C)C)c2C1	30.5
CCOCCCN(C)C1CCN(S(=O)(=O)c2ccc3[nH]c(=O)ccc3c2)CC1	178.3
CCOc1ccc2[nH]c(=O)c(CN(C)Cc3cc(C)on3)cc2c1	-18.2
S=c1nc[nH]c2nc[nH]c12	-70.5*
CS(=O)(=O)NCc1cnc2n1CCN(C(=O)C1CCOC1)CC2 (centres undefined)	2.2
Cc1ccc2c(c1)NC1(CCN(C(=O)Nc3ccccc3C(F)(F)F)CC1)c1cccn1-2	165.9
Cc1ccccc1NC(=O)CN(c1cc(Cl)ccc1C)S(C)(=O)=O	-39.3
CCc1ccccc1S(=O)(=O)N1CCc2nc(-c3ccccc3)sc2C1	-68.1
SMILES	Tg IFNy HTS
O=C(Cn1ncc2c(N3CCN(c4ccccn4)CC3)ncnc21)Nc1ccc(F)c(Cl)c1	183.9
Cc1cccc(NC(=O)c2c(O)c3cccnc3n(-c3ccc(F)cc3)c2=O)c1C	-50.1
Cc1ccc(C2c3[nH]c4ccccc4c3CCN2C(=O)c2cccc(F)c2)cc1 (centres undefined)	-128.6*
COc1cccc(NC(=O)C(=O)NCCc2sc(-c3ccccc3)nc2C)c1	442.6
O=C(c1ccnnc1)N1CCc2ncnc(-c3cccc(F)c3)c2CC1	0.7
O=C1Nc2ccccc2C12CCN(S(=O)(=O)c1cccs1)CC2	-28.4
CSc1sc(NC(=O)Nc2cccc(C(F)(F)F)c2)cc1C#N	-2.4
CN1CC[C@@]2(CN(C(=O)c3cccn3C)C[C@H]2c2ccccc2)C1=O	-23.0
COc1ccc(CCN(C)CCCOc2ccc(S(=O)(=O)c3c(C(C)C)c4ccccc4n3C)cc2)cc1OC	-73.0*
COc1cccc(OC)c1C(=O)NCCc1sc(-c2cccc(F)c2)nc1C	69.3
CCOC(=O)c1cc(C2CC2)nc2c1c(=O)n(Cc1nc(-c3cccc(C)c3)oc1C)c(=O)n2C	-43.3
COc1ccc(NC(=O)N2C[C@@H]3N[C@H](C2)C3c2ccc(-c3ccncc3)cc2)cc1 (some centres undefined)	-2.8
CC(O)CN(Cc1ccc(O)cc1)Cc1ccc2c(c1)OCO2 (centres undefined)	-0.1
CCOc1cccc(C2c3[nH]c4ccccc4c3CCN2C(=O)c2ccc(Br)cc2)c1 (centres undefined)	-97.8*
CC(C)c1ccc(C(=O)Nc2ccccc2)cc1	-9.2
CC(NC(=O)Cc1csc(-c2ccccc2)n1)c1nc2ccccc2n1C(C)C (centres undefined)	22.4
Cc1oc(-c2ccc(C(=O)NCc3ccccn3)cc2)nc1CN1CCN(c2ccccc2)CC1	-29.1
CN(C)c1ncc(-c2nccn2CCc2cn[nH]c2)cn1	52.7
Cc1ccc2c(c1C)-n1cccc1C1(CCN(C(=O)c3ccco3)CC1)N2	7.3
CC(C)n1c(-c2cncn2CCCN2CCCCC2)nc2ccccc21	14.2
O=C(c1ccc(-c2cncnc2)nc1)N1CCC(CCc2ccccc2)CC1	-1.3
COc1ccccc1NC(=O)C(=O)NCCc1sc(-c2ccc(Cl)cc2)nc1C	167.7
